# Assay outcomes (PubChem BioAssay)
# In the library only some 3% were active in any assay of this set; here they are far more common.
# MITF act: activators of MITF-driven TRPM1 promoter activity in SK-MEL-5 cells; activation, % at 12.5 µM; actives 0.75% (n = 300,000); SK-MEL-5 TRPM1-promoter luciferase, 24 h; % of positive control, neutral wells = 0; AID 588334;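 active means mean activation of at least 80% with every replicate also reaching 80%; inconclusive means mean reaches 80% but some replicate falls short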;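 further: 0% = neutral control wells and 100% = parthenolide positive control wells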
# esBAF inh: blocks esBAF chromatin remodeling in mouse ES cells | actives 2% (n = 350,000) | Bmi1-luciferase knock-in reporter, 24 h; 100% = twice the neutral-well signal | AID 602393 | reporter increase, % at 12.5 µM; in the data active means activation above about 40%; inconclusive means no clear call, values can overlap the other calls;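 further: 0% = median of the plate's neutral control wells and 100% = double that signal; a rise in the Bmi1 reporter signal indicates esBAF inhibition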
# Vif imaging: blocks HIV Vif function; actives 0.35% (n = 340,000); inhibition, % at 7.49 µM; HEK293T cells, Vif self-association by quenched fluorescence, imaging, 24 h; in the data active means inhibition above about 50%, passing the limit was not always enough; inconclusive means no clear call, values can overlap the other calls; inactive means below about 31%
# PfHsp90 set2: inhibits growth of yeast expressing Plasmodium falciparum Hsp90. AID 504621. inhibition, % at 9.4 µM. actives 0.32% (n = 310,000). S. cerevisiae expressing PfHsp90, BacTiter-Glo ATP, 48 h; yeast lacking PDR1 and PDR3 efflux regulators;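 active means every replicate shows inhibition above about 80%, whatever the replicate mean, limit read from the data; inconclusive means mean inhibition reaches the set limit but some replicate falls short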;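 further: 0% = DMSO neutral controls and 100% = 20 µM radicicol positive controls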
# Glyco luc inh: N-linked glycosylation inhibition; D54 ERlucT glycosylation luciferase reporter, 24 h; percent of 100 nM tunicamycin response; reporter increase, % at 12.5 µM; actives 0.23% (n = 360,000); AID 588692;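 active means mean luciferase reporter signal, scaled so untreated is 0 and the glycosylation-blocking control 100, at or above a set limit in every replicate; inconclusive means mean reaches the limit but not every replicate does; inactive means mean below the limit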;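 further: luciferase carries N-glycosylation sites so blocking glycosylation raises the light; 0% = median of neutral control wells and 100% = median of 100 nM tunicamycin wells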
# Wnt act: Wnt/beta-catenin pathway activation; Wnt/beta-catenin reporter cell assay, activator, plate reader; AID 743398; actives 1.2% (n = 300,000); activation, % at 9.35 µM; in the data active means activation above about 30%, passing the limit was not always enough; inconclusive means no clear call, values can overlap the other calls;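 further: 0% = neutral control wells and 100% = positive control wells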
# An asterisk follows results filed as active; u = inconclusive; x = no result given.
SMILES,MITF act,esBAF inh,Vif imaging,PfHsp90 set2,Glyco luc inh,Wnt act
C/C(=N\NC(=O)c1ccccc1O)C1C(=O)c2ccccc2C1=O,13.3,80.5*,-10.7,36.5,-1.4,x
O=C(Nc1cccc(F)c1)c1ccco1,21.1,44.9*,30.6,x,0.4,2.7
Nc1cc[n+](CC(=O)c2ccc3c(c2)OCCO3)cc1,-6.3,-2.4,81.6*,-7.0,-2.2,-1.1
COC(=O)C[C@H]1CC[C@@H]2[C@H](COc3ccc(NC(=O)Nc4ccc(Cl)cc4)cc3C(=O)N2C)O1,x,2.5,x,x,x,x
Cc1cc(C)c2c(N=NN(C)C)[nH]nc2n1,1.7,-6.8,-2.6,103.9*,-2.7,-0.5
COc1cccc(-c2cccc(-c3nc(C(=O)N(C)C)cc4c3[C@@H](CCO)N([S@](=O)C(C)(C)C)C4)c2)c1,x,3.7,x,x,x,x
CCc1cc(C(=O)Nc2ncccc2O)sc1C,2.3,x,-0.5,34.5,-17.5,36.5*
CCOCCCNC(=O)c1cc2c(=O)n(CC)c3ccccc3c2s1,x,-51.7,-7.3,-5.9,40.5*,3.1
COc1cccc(NC(=S)N(CCCN2CCOCC2)C(C)c2cc3cccc(OC)c3o2)c1 (stereo not given),2.7,1.8,8.1,-28.4,0.2,0.9
COc1ccc2nc(NC3=NCCC3)sc2c1,64.5,57.5*,x,-11.8,-4.1,57.5*
CC(C=NNc1ccc([N+](=O)[O-])cn1)=Cc1ccccc1,77.9,-8.1,17.2,-5.4,-12.0,63.7*
O=C(Nc1ccc2c(c1)OCO2)c1ccc2c(c1)OCO2,19.9,x,-0.4,11.9,-16.3,x
Cc1cccc(-c2noc(CSc3ccccc3)n2)c1,86.7*,45.7*,-0.8,-7.6,-1.0,-0.6
O=C(N/N=C/c1ccc(OC(=O)c2cccs2)cc1)c1ccccn1,99.2*,x,-24.5,12.0,-4.8,27.9
COCc1nn2c(N)c(C#N)cnc2c1-c1ccccc1,-7.8,0.0,10.1,-2.7,-1.4,-1.8
CC(=O)Nc1ccc(/C(C)=N/NC(=O)c2ccc(CN3CCOCC3)cc2)cc1,-7.9,x,-0.3,24.8,0.7,0.8
Cc1nn(-c2ccccc2)c2sc(C(=O)O)cc12,x,7.3,20.5,x,0.8,x
O=C(C[n+]1ccc(C(=O)NCc2ccccc2)cc1)c1ccc2c(c1)OCCO2,3.6,x,-3.0,7.3,-1.3,-0.8
COc1ccc2ccccc2c1/C=N/NC(=O)c1cccc(Br)c1,-5.3,x,-0.8,-5.3,0.5,0.6
CC(=O)Nc1ccc(-c2cc3ccccc3o2)cc1,x,26.5,4.6,0.3,-5.7,55.6*
COc1cccc2sc(N3CCN(C(=O)c4cccs4)CC3)nc12,-1.8,x,-7.4,x,-0.9,0.5
NC(Cc1ccc(C(F)(F)F)cc1)c1csc(Nc2ncccn2)n1 (stereo not given),x,x,-3.8,x,0.7,-0.3
CN(C)c1ccc(NC(=S)NCC2CCCO2)cc1 (stereo not given),22.2,x,-5.2,-20.6,-0.9,-0.3
Nc1c(C(=O)NC2CCCCC2)nsc1C(=O)OCC(=O)NC1CCCCC1,x,21.5,1.4,x,-0.1,x
CCN(C(=O)COC(=O)c1c(C)nsc1NC)c1ccccc1,5.2,3.0,-3.2,38.5,-0.2,3.9
SMILES,MITF act,esBAF inh,Vif imaging,PfHsp90 set2,Glyco luc inh,Wnt act
O=C1c2cccc3cccc(c23)C(=O)N1c1nccs1,5.1,-2.4,2.9,x,1.1,x
CCCc1ccc(OCc2ccc(C(=O)O)o2)c(OC)c1,-8.1,11.1,-7.1,6.9,-1.3,x
Cc1nn(-c2ccccc2)c2sc(C(=O)N3CCOCC3)cc12,25.1,44.0*,-19.1,16.8,-1.5,x
COc1ccccc1NC(=O)COc1ccccc1C(=O)c1cnn(-c2ccccc2)c1,79.9,x,-1.3,-11.9,-4.3,49.9*
Cc1cc(C)nc(-n2cc(C(=O)c3cc(F)ccc3O)cn2)n1,1.6,x,-0.9,15.6,0.9,-0.4
CCc1ccc(Oc2cc(C)nc(N)n2)cc1,53.3,60.6*,x,-35.4,-1.7,x
Cc1cc(C)n2nc(Nc3ccccc3)cc2n1,12.1,33.3,0.5,-18.8,1.8,x
O=C(CC1CCCC1)Nc1nc2ccccc2[nH]1,x,62.3*,12.7,x,-3.0,39.7*
N#Cc1ccc(CSc2nnc(-c3cccs3)n2-c2ccccc2)cc1,x,3.3,55.1*,x,-4.1,-3.0
O=C(Nc1cccc(-c2nc3ccccc3o2)c1)c1cccnc1,18.6,x,-1.3,x,2.7,-1.0
Brc1ccc(-c2csc(/N=C/N3CCOCC3)n2)cc1,34.8,51.2*,-11.4,-0.8,3.4,x
Cc1ccc(NC(=S)N/N=C/c2ccc([N+](=O)[O-])s2)cc1,-71.4,x,-3.4,100.3*,-15.7,-0.8
CCN(CC)S(=O)(=O)c1cc(C(=O)Nc2ccc(Cl)cn2)ccc1C,104.8*,27.1,x,-26.3,-9.0,x
C[C@@H]1CN([C@H](C)CO)C(=O)c2cccc(NC(=O)Nc3ccc4c(c3)OCO4)c2O[C@H]1CN(C)Cc1ccc2c(c1)OCO2,x,5.8,x,x,x,x
CN(C)/C=C/C(=O)c1ccc(-n2cccc2)cc1,41.6,x,x,-1.1,-2.9,53.7*
COc1cccc2c1C(=O)c1c(O)c3c(c(O)c1C2=O)C[C@@](O)(C(=O)CO)C[C@@H]3OC1CC(N)C(O)C(C)O1 (stereo not given in full),x,x,-6.4,-18.4,-8.5,-9.6
CCC1C/C(=C\c2cccnc2)C(=O)/C(=C/c2cccnc2)C1 (stereo not given),-97.2,x,37.9,99.6*,-26.0,-17.1
OC(COCC1COc2ccccc2O1)CN1CCc2ccccc2C1 (stereo not given),4.0,-6.7,1.4,7.1,0.4,x
N#C/C(=C/c1ccc(N2CCOCC2)o1)C(=O)Nc1ccccc1,57.7,36.1,x,24.0,-9.6,50.3*
C[C@H](O)C#Cc1ccc2c(c1)O[C@H](CN(C)Cc1cccnc1)[C@@H](C)CN([C@@H](C)CO)S2(=O)=O,x,5.7,x,x,x,x
CC1CCN(c2ccc3c(c2)S(=O)(=O)c2cccc(C(=O)NCc4cccc(F)c4)c2C3=O)CC1,29.2,33.3,8.1,12.5,-6.5,7.3
OCCN(/C=N/c1nc(-c2ccc(Br)cc2)cs1)CCO,57.7,40.8*,-3.4,-18.2,1.4,-0.8
O=[N+]([O-])c1ccc2nc(-c3ccc(Cl)cc3)n(OCc3ccccc3)c2c1,x,68.2*,-13.2,-43.8,-3.0,65.1*
Cc1nc(Nc2ccccc2)sc1C(=O)c1ccccc1,x,x,-3.4,16.7,-6.2,42.3*
COC(=O)C1=C(C)N(C)C(=NCc2ccccc2)NC1c1ccccc1 (stereo not given),x,x,x,x,x,0.7
O=C(CSc1nnc2sc3ccccc3n12)N1CCN(c2ccccc2)CC1,-48.0,-5.0,-9.1,-2.2,1.4,-0.9
CCc1c(C)[nH]c(C(=O)OCc2ccccc2)c1C,29.4,x,0.6,9.6,0.5,2.8
C/C(=N\Nc1cccc2cccnc12)c1ccccn1,46.0,x,0.0,-5.8,-18.3,15.1
COc1ccc(Nc2ncnc3c2c(C)c(C)n3CCO)cc1,70.3,-10.5,-22.8,-18.6,-5.3,41.1*
O=C1CCCC(O)=C1N=Nc1ccc2c(c1)OCO2,18.8,x,1.5,-3.4,0.9,45.5*
